This passage reports nuclei count, normalised and p53-positive nuclei, normalised results from PubChem BioAssay AID1508601 (ICCB-Longwood Screening Facility, Harvard Medical School, 2020).

Out of some 5,700 compounds screened, about 85 (1%) were called active. Rule as the data show it: active = p53-positive nuclei above about 36% (passing the limit was not always enough); inactive = the rest. The full list was thinned out, with actives kept by preference.

Test [1] can be described thus: p53 stabilisation in HPV-positive human cells, imaging, p53-positive nuclei imaging, 24 h, 48 h (AID 1508601). To be noted: 24/48 h.
For test [2], the target named is Cellular tumor antigen p53 (Homo sapiens) (UniProt P04637). The test is described as above. The conditions noted are these: 24/48 h, stronger effect = higher value.
Setting [3] is: measured here: cell number at 24 h, concentration not given here.
Where [4] appears, read: measured here: cell number at 48 h, concentration not given here.
Setting [5] is: measured here: p53 positive nuclei at 24 h, concentration not given here.
The mark [6] stands for this setting: measured here: cell number at 24 h, Library stock concentration: 80 uM.
The mark [7] stands for this setting: measured here: cell number at 24 h, Library stock concentration: 400 uM.
Setting [8] is: measured here: cell number at 24 h, Library stock concentration: 2 mM.
[9] abbreviates: measured here: cell number at 24 h, Library stock concentration: 10 mM.
The mark [10] stands for this setting: measured here: cell number at 48 h, Library stock concentration: 80 uM.
Where [11] appears, read: measured here: cell number at 48 h, Library stock concentration: 400 uM.
The mark [12] stands for this setting: measured here: cell number at 48 h, Library stock concentration: 2 mM.
Setting [13] is: measured here: cell number at 48 h, Library stock concentration: 10 mM.
The mark [14] stands for this setting: Library stock concentration: 80 uM.
The mark [15] stands for this setting: Library stock concentration: 400 uM.
Where [16] appears, read: Library stock concentration: 2 mM.
Setting [17] is: Library stock concentration: 10 mM.
[18] abbreviates: measured here: p53 positive nuclei at 24 h, Library stock concentration: 80 uM.
Where [19] appears, read: measured here: p53 positive nuclei at 24 h, Library stock concentration: 400 uM.
[20] abbreviates: measured here: p53 positive nuclei at 24 h, Library stock concentration: 2 mM.
Setting [21] is: measured here: p53 positive nuclei at 24 h, Library stock concentration: 10 mM.

Cellular tumor antigen p53 (Homo sapiens), sequence (P04637 whole entry, looked up): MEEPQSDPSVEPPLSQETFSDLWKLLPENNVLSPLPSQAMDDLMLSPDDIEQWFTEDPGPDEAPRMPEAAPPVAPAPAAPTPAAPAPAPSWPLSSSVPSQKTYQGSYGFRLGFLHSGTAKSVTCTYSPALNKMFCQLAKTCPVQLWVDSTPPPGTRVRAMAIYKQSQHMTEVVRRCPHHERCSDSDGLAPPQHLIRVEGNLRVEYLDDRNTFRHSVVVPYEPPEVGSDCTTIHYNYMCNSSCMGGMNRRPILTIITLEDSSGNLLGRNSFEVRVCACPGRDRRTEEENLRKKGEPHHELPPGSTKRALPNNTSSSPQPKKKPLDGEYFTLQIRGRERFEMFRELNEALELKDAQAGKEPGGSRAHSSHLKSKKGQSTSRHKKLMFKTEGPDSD

On to `COc1nccnc1-c1ccc2c(c1)OCO2`, for which the nuclei count, normalised in test [1] (setting [3]) was 115%; in test [1] (setting [4]), 114%. Besides, the p53-positive nuclei, normalised in test [2] (concentration not given here) is -0.145% (inactive); in test [2] (setting [5]) it was -0.0884%.

In the case of `c1nc(-c2ccc3c(c2)OCCO3)c2sccc2n1`, the nuclei count, normalised in test [1] (setting [3]) is 74.2%; in test [1] (setting [4]), 38.4%. Besides, the p53-positive nuclei, normalised in test [2] (concentration not given here) was 68.7% (active); in test [2] (setting [5]), 3%.

On to `NC(=O)c1ccc(-c2nc(-c3ccc4c(c3)OCCO4)c(-c3ccccn3)[nH]2)cc1`, for which the nuclei count, normalised was 108% in test [1] (setting [6]); 108% in test [1] (setting [7]); 103% in test [1] (setting [8]); 105% in test [1] (setting [9]); 114% in test [1] (setting [3]); 111% in test [1] (setting [10]). The nuclei count, normalised in test [1] (setting [11]) stood at 111%; in test [1] (setting [12]) it was 103%; in test [1] (setting [13]) it was 99.9%; in test [1] (setting [4]) it was 116%. Moreover, the p53-positive nuclei, normalised is 0.102% (inactive) in test [2] (setting [14]); 0.159% (inactive) in test [2] (setting [15]); -0.0937% (inactive) in test [2] (setting [16]); 0.066% (inactive) in test [2] (setting [17]); -0.0133% (inactive) in test [2] (concentration not given here); -0.0114% in test [2] (setting [18]). The p53-positive nuclei, normalised is 0.0817% in test [2] (setting [19]), -0.00675% in test [2] (setting [20]), 0.138% in test [2] (setting [21]) and -0.0284% in test [2] (setting [5]).

As to `CC=C1NC(=O)C2CSSCCC=CC(CC(=O)NC(C(C)C)C(=O)N2)OC(=O)C(C(C)C)NC1=O` (centres undefined), the nuclei count, normalised is 45.3% in test [1] (measured here: cell number at 24 h, Library stock concentration: 3.33 mM) and 13.5% in test [1] (measured here: cell number at 48 h, Library stock concentration: 3.33 mM). Further, the p53-positive nuclei, normalised was 138% (active) in test [2] (Library stock concentration: 3.33 mM) and 79.1% in test [2] (measured here: p53 positive nuclei at 24 h, Library stock concentration: 3.33 mM).

Take `OC1CCC(Nc2ncc3nc(Nc4c(F)cc(F)cc4F)n(C4CCOC4)c3n2)CC1` (centres undefined): the nuclei count, normalised in test [1] (setting [6]) is 108%; in test [1] (setting [7]) it was 111%; in test [1] (setting [8]) it was 106%; in test [1] (setting [9]), 114%; in test [1] (setting [10]), 111%; in test [1] (setting [11]) it was 111%. Also, the nuclei count, normalised worked out at 112% in test [1] (setting [12]) and 113% in test [1] (setting [13]). Moreover, the p53-positive nuclei, normalised is 0.0644% (inactive) in test [2] (setting [14]); -0.0934% (inactive) in test [2] (setting [15]); -0.0819% (inactive) in test [2] (setting [16]); -0.265% (inactive) in test [2] (setting [17]); 0.0898% in test [2] (setting [18]); -0.0608% in test [2] (setting [19]). Moreover, the p53-positive nuclei, normalised in test [2] (setting [20]) was -0.051%; in test [2] (setting [21]), -0.0545%.

With `O=C1SC(=Cc2ccc(OCc3cccc(B(O)O)c3)cc2)C(=O)N1Cc1ccc(F)cc1`, the nuclei count, normalised in test [1] (setting [6]) was 110%; in test [1] (setting [7]), 108%; in test [1] (setting [8]) it was 110%; in test [1] (setting [9]) it was 110%; in test [1] (setting [10]), 102%; in test [1] (setting [11]), 102%. Also, the results for the nuclei count, normalised in test [1] (setting [12]) and in test [1] (setting [13]) were 109% and 113%, respectively. For the same compound, the p53-positive nuclei, normalised in test [2] (setting [14]) is 0.073% (inactive); in test [2] (setting [15]) it was 0.243% (inactive); in test [2] (setting [16]), 0.131% (inactive); in test [2] (setting [17]), -0.221% (inactive); in test [2] (setting [18]) it was 0.0618%; in test [2] (setting [19]), 0.065%. Besides, the p53-positive nuclei, normalised in test [2] (setting [20]) was 0.123%; in test [2] (setting [21]), -0.0586%.

In the case of `CCN(CC)c1ccc(C=NNC(=O)c2ccc(O)cc2)cc1`, the nuclei count, normalised in test [1] (measured here: cell number at 24 h, Library stock concentration: 46 uM) came to 111%; in test [1] (measured here: cell number at 24 h, Library stock concentration: 278 uM) it was 117%; in test [1] (measured here: cell number at 24 h, Library stock concentration: 1.67 mM) it was 121%; in test [1] (setting [9]) it was 79.3%; in test [1] (measured here: cell number at 48 h, Library stock concentration: 46 uM) it was 116%; in test [1] (measured here: cell number at 48 h, Library stock concentration: 278 uM) it was 118%. In addition, the nuclei count, normalised in test [1] (measured here: cell number at 48 h, Library stock concentration: 1.67 mM) is 118%; in test [1] (setting [13]) it was 83.6%. In addition, the p53-positive nuclei, normalised is -0.325% (inactive) in test [2] (Library stock concentration: 46 uM); -0.186% (inactive) in test [2] (Library stock concentration: 278 uM); -0.0464% (inactive) in test [2] (Library stock concentration: 1.67 mM); 1.02% (inactive) in test [2] (setting [17]); -0.151% in test [2] (measured here: p53 positive nuclei at 24 h, Library stock concentration: 46 uM); -0.0898% in test [2] (measured here: p53 positive nuclei at 24 h, Library stock concentration: 278 uM). The p53-positive nuclei, normalised in test [2] (measured here: p53 positive nuclei at 24 h, Library stock concentration: 1.67 mM) was found to be 0.0252%; in test [2] (setting [21]), 0.906%.

For `Nc1ccc(C(=O)O)c(O)c1` (tested in a mixture with another compound), the values for the nuclei count, normalised in test [1] (setting [3]) and in test [1] (setting [4]) were 95.8% and 101%, respectively. Also, the p53-positive nuclei, normalised in test [2] (concentration not given here) was 0.284% (inactive); in test [2] (setting [5]), 0.00463%.

`CCC(C)C(NC(=O)C(C(C)CC)N(C)C(C)=O)C(=O)NC(C(=O)NC(CC(C)C)C(=O)[C@@]1(C)CO1)C(C)O` (some centres undefined): the nuclei count, normalised in test [1] (setting [6]) is 52.8%; in test [1] (setting [7]) it was 48.9%; in test [1] (setting [8]) it was 47.9%; in test [1] (setting [9]) it was 45.3%; in test [1] (setting [10]), 41.4%; in test [1] (setting [11]), 39.9%. In addition, the nuclei count, normalised in test [1] (setting [12]) was found to be 38.3%; in test [1] (setting [13]), 35.1%. Besides, the p53-positive nuclei, normalised in test [2] (setting [14]) is 104% (active); in test [2] (setting [15]), 100% (active); in test [2] (setting [16]), 107% (active); in test [2] (setting [17]) it was 106% (active); in test [2] (setting [18]) it was 124%; in test [2] (setting [19]), 125%. Besides, the p53-positive nuclei, normalised in test [2] (setting [20]) worked out at 127%; in test [2] (setting [21]) it was 125%.

Consider `CC(=O)N[C@@H](CC(C)C)C(=O)N1CCC(n2cc(C(C)(C)N)nn2)CC1`, for which the nuclei count, normalised in test [1] (setting [3]) is 104%; in test [1] (setting [4]), 109%. The p53-positive nuclei, normalised is -0.0832% (inactive) in test [2] (concentration not given here) and 0.155% in test [2] (setting [5]).
